PubChem BioAssay AID1159580 (chemical genetic matrix, 2015)
Hit rate of the full screen: of about 5,500 compounds, about 2,000 (36%) were called active. Another 18% or so got no clear call; they are omitted. No stated cut-off is given here; in the data, active means normalized growth mostly below about 0.91 (no sharp cut-off); inconclusive means no clear call, values can overlap the other calls; inactive means mostly above about 0.92. The list shows a part of the results.

Assay: chemical genetic growth profiling, strain panel (AID 1159580);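 further: tested at 20 µM; growth read once vehicle control cultures reached saturation at 30 °C; 1 = growth at the plate median or of vehicle wells; lower values mean less growth of the strain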
Conditions: S. cerevisiae deletion strains, growth OD
[1] = locus YDL101C, strain DUN1, hits give low values
[2] = locus YHR030C, strain SLT2, hits give low values

Measured: normalized growth

C=CCC1C(=O)N(S(=O)(=O)c2ccc(Cl)cc2)N=C1CCC (stereo unspecified)
inactive: locus YAR019C, strain CDC15, hits give low values 0.992 | locus YBL105C, strain PKC1, hits give low values 0.994 | locus YBR135W, strain CKS1, hits give low values 0.998 | locus YBR136W, strain MEC1, hits give low values 0.987 | locus YBR160W, strain CDC28, hits give low values 0.997 | locus YDL017W, strain CDC7, hits give low values 0.996 | locus YDL028C, strain MPS1, hits give low values 0.995 | [1] 0.991 | locus YDL108W, strain KIN28, hits give low values 0.989 | locus YDL132W, strain cdc53, hits give low values 0.994 | locus YDL214C, strain PRR2, hits give low values 0.951 | locus YDR052C, strain DBF4, hits give low values 0.999 | locus YDR054C, strain cdc34, hits give low values 0.996 | locus YDR226W, strain ADK1, hits give low values 0.996 | locus YDR477W, strain SNF1, hits give low values 0.981 | locus YER123W, strain YCK3, hits give low values 0.961 | locus YER133W, strain GLC7, hits give low values 0.986 | locus YFL009W, strain cdc4, hits give low values 0.993 | locus YFL029C, strain CAK1, hits give low values 0.984 | locus YFR003C, strain YPI1, hits give low values 0.996 | locus YFR019W, strain FAB1, hits give low values 0.977 | locus YFR028C, strain CDC14, hits give low values 0.991 | locus YGR040W, strain KSS1, hits give low values 0.97 | locus YGR052W, strain FMP48, hits give low values 1.06 | locus YGR092W, strain DBF2, hits give low values 0.997 | [2] 1.05 | locus YHR079C, strain IRE1, hits give low values 0.97 | locus YHR082C, strain KSP1, hits give low values 1.01 | locus YHR205W, strain SCH9, hits give low values 0.972 | locus YIL147C, strain SLN1, hits give low values 0.992 | locus YJL095W, strain BCK1, hits give low values 0.993 | locus YJL128C, strain PBS2, hits give low values 0.943 | locus YJL157C, strain FAR1, hits give low values 0.983 | locus YJR016C, strain ILV3, hits give low values 0.994 | locus YJR066W, strain TOR1 (second series), hits give low values 0.978 | locus YJR066W, strain TOR1, hits give low values 0.986 | locus YKL048C, strain ELM1, hits give low values 0.962 | locus YKL067W, strain YNK1, hits give low values 0.964 | locus YKL101W, strain HSL1, hits give low values 0.942 | locus YKL193C, strain SDS22, hits give low values 0.995 | locus YKL203C, strain TOR2, hits give low values 1.04 | locus YLR113W, strain HOG1, hits give low values 0.887 | locus YLR133W, strain CKI1, hits give low values 0.965 | locus YLR403W, strain SFP1, hits give low values 1 | locus YML070W, strain DAK1, hits give low values 0.963 | locus YMR001C, strain CDC5, hits give low values 0.991 | locus YMR205C, strain PFK2 (second series), hits give low values 0.966 | locus YMR277W, strain FCP1, hits give low values 0.999 | locus YNL006W, strain LST8, hits give low values 0.999 | locus YNL020C, strain ARK1, hits give low values 0.962 | locus YNL161W, strain CBK1, hits give low values 0.994 | locus YNL183C, strain NPR1, hits give low values 0.98 | locus YNL207W, strain RIO2, hits give low values 0.995 | locus YNL222W, strain SSU72, hits give low values 0.994 | locus YNL307C, strain MCK1 (second series), hits give low values 0.989 | locus YOL078W, strain AVO1, hits give low values 0.995 | locus YOL136C, strain PFK27, hits give low values 0.968 | locus YOR061W, strain CKA2, hits give low values 0.97 | locus YOR119C, strain RIO1, hits give low values 1.01 | locus YOR231W, strain MKK1, hits give low values 0.968 | locus YOR329C, strain SCD5, hits give low values 0.996 | locus YPL031C, strain PHO85, hits give low values 0.953 | locus YPL153C, strain RAD53, hits give low values 0.977 | locus YPL204W, strain HRR25, hits give low values 0.998 | locus YPL209C, strain IPL1, hits give low values 0.994 | locus YPL256C, strain CLN2, hits give low values 0.916 | locus YPR025C, strain CCL1, hits give low values 0.994 | locus YPR106W, strain ISR1, hits give low values 0.988 | locus YPR111W, strain DBF20, hits give low values 0.978 | strain NNK1, hits give low values 0.982 | strain TSCII, hits give low values 0.989

NC(=O)C1=C(O)C(=O)N(C2CCCCC2)C1
inactive: locus YAL013W, strain DEP1, hits give low values 0.992 | locus YBR229C, strain ROT2, hits give low values 1.01 | [1] 1.02 | locus YDR150W, strain NUM1, hits give low values 1.03 | locus YEL061C, strain CIN8, hits give low values 0.995 | locus YGR078C, strain PAC10, hits give low values 1 | [2] 1.05 | locus YHR087W, strain rtc3, hits give low values 0.99 | locus YJR043C, strain POL32, hits give low values 1.02 | locus YJR075W, strain HOC1, hits give low values 1.01 | locus YKL190W, strain CNB1, hits give low values 1.01 | locus YLR039C, strain RIC1, hits give low values 1.02 | locus YLR058C, strain SHM2 (second series), hits give low values 1.01 | locus YLR085C, strain ARP6, hits give low values 1.03 | locus YLR262C, strain YPT6, hits give low values 1 | locus YML094W, strain GIM5, hits give low values 1 | locus YMR219W, strain ESC1, hits give low values 1.01 | locus YMR263W, strain SAP30, hits give low values 1 | locus YNL153C, strain GIM3, hits give low values 1.01 | locus YNL298W, strain CLA4 (second series), hits give low values 1.02 | locus YNL322C, strain KRE1, hits give low values 0.998 | locus YNR030W, strain Alg12, hits give low values 1.03 | locus YPL055C, strain LGE1, hits give low values 0.999 | locus YPL241C, strain CIN2, hits give low values 0.974 | locus YPR135W, strain CTF4, hits give low values 1.06
